Only a selection was taken, and hits are over-represented in it overall.
TTR transcr act = increases transthyretin transcription. SH-SY5Y TTR promoter Gaussia luciferase, luminescence; 100% = recombinant luciferase protein wells. activation, % at 16.7 µM. 92,000 compounds, 1.3% hits;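 active means activation above the mean of all tested compounds plus 3 SD, cut at about 9.5% in these data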;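 further: cells exposed to compounds for one day before reading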
HuH7 TTR inh = decreases TTR transcription in HuH7 cells in activator counter-screen. shares compounds with TTR transcr act. HuH7 TTR promoter-Gaussia luciferase reporter, luminescence. inhibition, % at 16.7 µM. 1,100 compounds, 4% hits;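 active means average inhibition above the solvent-only control wells' mean plus 3 SD, cut at about 15% in these data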;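 further: inhibitors lower well luminescence so higher value means more inhibition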
TTR act confirm = human TTR transcription activation, confirmation | shares compounds with TTR transcr act | SHSY5Y TTR promoter Gaussia luciferase, luminescence; 100% = purified Lucia enzyme wells, no cells | activation, % at 16.7 µM | 1,100 tested, under 10 active;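 active means mean activation above a set limit taken from the earlier primary screen, cut at about 11% in these data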
Hits are given with their value; . = inactive.

SMILES	TTR transcr act	others
CCCn1nnc(NC(=O)c2ccc(Br)cc2)n1	.
CC(=O)Nc1cccc(CP(=O)(c2ccccc2)c2ccccc2)c1	.
Cn1c(=O)c2c(nc(CN3CCc4ccccc4C3)n2CCCO)n(C)c1=O	15	HuH7 TTR inh=.;TTR act confirm=.
O=C(C[n+]1ccccc1)Nc1ccccc1	.
Cc1cccc2c3nc4ccccc4nc3n(C)c12	.
CCn1cc(S(=O)(=O)N2CCCC2)cn1	14	HuH7 TTR inh=.;TTR act confirm=.
CCCCN(Cc1cc2cccc(C)c2[nH]c1=O)S(C)(=O)=O	.
O=S(=O)(CC1NCCc2ccccc21)NCc1ccccc1 (centres undefined)	.
O=C(NCc1ccccc1)C(c1ccc(Cl)cc1)N(C(=O)c1csnn1)C1CC1 (centres undefined)	.
Cn1cccc1CC(=O)N/N=C/C=C/c1ccccc1	.
O=C(COC(=O)/C=C/c1ccc(F)cc1)NC1CCCCCC1	10	HuH7 TTR inh=.;TTR act confirm=.
COc1ccc(N=Cc2c[nH][nH]c2=O)cc1	.
S=c1[nH]nc(-c2cc(-c3ccccc3)n[nH]2)n1/N=C/c1ccc(Cl)cc1	.
S=c1[nH]nc(-c2cc(-c3ccccc3)n[nH]2)n1/N=C/c1ccccc1	11	HuH7 TTR inh=.;TTR act confirm=.
CCOC(=O)[C@]12CCCC=C1N(CCCOC)C(=O)[C@@H]2CC(=O)NCCCCc1ccccc1	.
CCCCc1ccc2nc(NC(=O)c3ccco3)sc2c1	.
Clc1ccc(-c2noc3c2-c2nc(Cc4cccc5ccccc45)sc2CC3)cc1	.
COc1ccc(C(=O)N2CCCc3ccccc32)cc1	.
Cc1ccc(CN2CCCCC(NC(=O)c3ccc(N(C)C)cc3)C2=O)cc1 (centres undefined)	.
CCCCCCCCN1C(=O)[C@@H](CC(=O)NCCCN2CCCC2=O)C[C@@]2(C(=O)OC)C1=C[C@H](C(C)C)O[C@@H]2C1CC1	.
Cc1ccc(-c2nc3ccccc3n2C(C(=O)NC(C)(C)C)C2CC2)cc1 (centres undefined)	.
O=C(NCc1ccc(F)cc1)c1cc(S(=O)(=O)N2CCCCC2)c[nH]1	.
N#Cc1cccc(Cn2ccc3ccc(-c4ccc5ccn(Cc6cccc(C#N)c6)c5c4)cc32)c1	.
Cc1ccc(C(=O)CNc2ccc(C)cc2C)cc1	.
O=C(CCN1C(=O)C2CC=CCC2C1=O)N1CCN(c2ccccn2)CC1 (centres undefined)	9.7	HuH7 TTR inh=.;TTR act confirm=.
SMILES	TTR transcr act	others
O=C(C1CCN(c2nnnn2-c2ccccc2)CC1)N1CCN(c2ccccc2)CC1	.
O=C(c1ccc(Cn2cc(Cl)c([N+](=O)[O-])n2)cc1)N1CCN(Cc2ccccc2)CC1	.
COc1ccccc1NC(=O)O[C@@H]1CC[C@@]23CCCN2C(=O)CCC[C@H]3C1	.
COC(=O)C1=C(C)OC(N)=C(C#N)C1c1ccccc1F (centres undefined)	.
C/C(=N\Nc1ncc(Br)cn1)c1cccc([N+](=O)[O-])c1	14	HuH7 TTR inh=21;TTR act confirm=.
COCCn1c(SCC(=O)Nc2cccc(S(N)(=O)=O)c2)nc2ccccc21	.
COC(=O)[C@]12C[C@H](CC(=O)N3CCN(C(=O)c4ccco4)CC3)C(=O)N(Cc3ccc(Cl)cc3Cl)C1=C[C@H](C(C)(C)C)O[C@@H]2C	.
O=C1O[C@@H](c2ccccc2)C[C@@H](O)C(=O)CCCCc2ccccc21	.
CCOc1ccc(-n2c(SCC(=O)Nc3cc(C)on3)nc3c([nH]c4ccccc43)c2=O)cc1	.
CCOc1cc2[nH]c(=S)n(CCC(=O)NCc3ccc(OC)cc3)c(=O)c2cc1OCC	26	HuH7 TTR inh=.;TTR act confirm=.
O=C(NCCCO)C(=O)NCc1ccncc1	.
C=C1CC(COc2ccc3c(C)c(Cl)c(=O)oc3c2)(c2ccccc2)OC1=O (centres undefined)	.
Cc1cc(Cl)nc2c(C(C)C)cccc12	17.2	HuH7 TTR inh=.;TTR act confirm=.
CCOC(=O)C1CCCN(C(=O)c2cccc(NC(=O)C(CC)CC)c2)C1 (centres undefined)	.
Cc1ccc([C@H]2C[C@H](n3cc(-c4ccc(F)cc4)nn3)[C@@H](O)CN2C(=O)C2CCCCC2)cc1	.
CCC(=O)c1ccc(OCC(=O)N(C)CC(=O)Nc2cccc(F)c2)cc1	10.0	HuH7 TTR inh=.;TTR act confirm=.
O=C(NCCCNC(=O)c1cccs1)c1cccs1	.
CO[C@H]([C@H](C)/C=C/N(C)C=O)[C@@H](C)C(O)CC[C@H](C)[C@H](O)[C@H](C)[C@H]1OC(=O)/C=C/C(C)=C/C[C@H](O)C[C@@H]2C=CC[C@@H](C[C@H](OC)[C@@]3(CO3)[C@@H](OC)C[C@@H](OC)[C@@H]1C)O2 (some centres undefined)	.
CCC1(CC)Cc2ccccc2-c2[nH]c(=S)[nH]c(=O)c21	.
CCOC(=O)C(C)NC(=O)C(NC(=O)C1CCC(CC)CC1)C(C)C (centres undefined)	10.5
O=C(NNC(=O)c1cccc(Br)c1)C(=O)N1CCCCC1	9.9	HuH7 TTR inh=.;TTR act confirm=.
CC1=CC(=O)N(c2cccc3c(N4C(=O)C=C(C)C4=O)cccc23)C1=O	.
COC(=O)c1cc(COC(=O)CNC(=O)c2cccc(C)c2)oc1C	.
Cc1ccc(S(=O)(=O)N2CCCCC2)cc1C(=O)NCc1ccncc1	.
O=C(NC1CCN(Cc2ccccc2)CC1)c1ccccc1Cl	.
SMILES	TTR transcr act	others
CC(C(=O)Nc1ccc(C#N)cc1)N(C)CC(=O)Nc1cccc(F)c1 (centres undefined)	9.9	HuH7 TTR inh=.;TTR act confirm=.
Cc1ccc(N(CC(=O)NCC2CCCO2)C(=O)CCC(=O)Nc2nccs2)cc1C (centres undefined)	.
O=C(Cc1ccc(F)cc1)N/N=C/c1ccccn1	.
CNC(=S)NNC(=O)c1sc(-c2cc(C)on2)nc1C	14	HuH7 TTR inh=.;TTR act confirm=.
CCn1c(O)c(N=NC(=O)c2cccs2)c2ccccc21	.
CCOC(=O)C1(Cc2ccc(OC)cc2)CCN(C(=O)C2CCCO2)CC1 (centres undefined)	.
O=C1CCC[C@H]2C[C@H](NCc3ccc(Br)cc3)CC[C@]23CCCN13	.
Cc1ccccc1CN1CCCCC(NC(=O)c2ccc(-c3ccccc3)cc2)C1=O (centres undefined)	.
Cc1nn2cc(-c3ccccc3)nc2[nH]c1=O	10	HuH7 TTR inh=.;TTR act confirm=.
COc1ccc(-n2c(SCC(=O)Nc3cc(C)on3)nc3c([nH]c4ccccc43)c2=O)cc1	.
Fc1ccc(CC2CCN(c3ncnc4sccc34)CC2)cc1	.
CCN1CCN(c2ccc(N3CCN(S(=O)(=O)c4cc([N+](=O)[O-])ccc4C)CC3)nn2)CC1	.
Cc1ccc(NC(=O)c2sc(=S)n(-c3cc(C)ccc3F)c2N)cc1	.
Cc1ccc(S(=O)(=O)NC[C@H]2CN(S(=O)(=O)c3ccc(C)cc3)[C@@H](Cc3ccccc3)CO2)cc1	.
Cc1cc(C)c(/C([O-])=C(/C(=S)Nc2ccc(SC(F)F)cc2)[n+]2ccccc2)cc1C	.
C/C(=N\NC(=O)C(N)=O)c1cccc([N+](=O)[O-])c1	.
COc1ccc(C(=O)N2CCCN(C)CC2)cc1S(=O)(=O)N(C)Cc1ccccc1	.
Cc1ccc(C(=O)Nc2cccc(-c3nc4ncccc4o3)c2)cc1	.
FC(F)(F)C(F)(F)c1nc2nc(Cl)c(Cl)nc2[nH]1	.
Cc1ccc(NC(=O)CSCC(=O)N(C)CC(=O)Nc2cccc(F)c2)cc1	.
N#CC1=C(N)NC(=S)C(C(N)=O)C1c1ccccc1F (centres undefined)	12.4	HuH7 TTR inh=.;TTR act confirm=.

Screens as filed in PubChem.
